Laboratory results taken from the supplement of paper PMC11732987, “Enantioselective OTUD7B fragment discovery through chemoproteomics screening and high-throughput optimisation” (Communications Chemistry, 2025).

Experiments:
Assay in all cases: log2 ratio of Biotin-Ahx-Ub-VS probe labelling (fragment/DMSO); higher = less target engagement (more negative = stronger competition), active = hit call of the paper (q ≤ 0.05, log2 ratio ≤ -1)
Conditions in all cases: compound concentration: 200 uM; treatment time: 3 h
[1] = molecular target: T1, ALG13 (UniProt Q9NP73)
T1 sequence (whole entry): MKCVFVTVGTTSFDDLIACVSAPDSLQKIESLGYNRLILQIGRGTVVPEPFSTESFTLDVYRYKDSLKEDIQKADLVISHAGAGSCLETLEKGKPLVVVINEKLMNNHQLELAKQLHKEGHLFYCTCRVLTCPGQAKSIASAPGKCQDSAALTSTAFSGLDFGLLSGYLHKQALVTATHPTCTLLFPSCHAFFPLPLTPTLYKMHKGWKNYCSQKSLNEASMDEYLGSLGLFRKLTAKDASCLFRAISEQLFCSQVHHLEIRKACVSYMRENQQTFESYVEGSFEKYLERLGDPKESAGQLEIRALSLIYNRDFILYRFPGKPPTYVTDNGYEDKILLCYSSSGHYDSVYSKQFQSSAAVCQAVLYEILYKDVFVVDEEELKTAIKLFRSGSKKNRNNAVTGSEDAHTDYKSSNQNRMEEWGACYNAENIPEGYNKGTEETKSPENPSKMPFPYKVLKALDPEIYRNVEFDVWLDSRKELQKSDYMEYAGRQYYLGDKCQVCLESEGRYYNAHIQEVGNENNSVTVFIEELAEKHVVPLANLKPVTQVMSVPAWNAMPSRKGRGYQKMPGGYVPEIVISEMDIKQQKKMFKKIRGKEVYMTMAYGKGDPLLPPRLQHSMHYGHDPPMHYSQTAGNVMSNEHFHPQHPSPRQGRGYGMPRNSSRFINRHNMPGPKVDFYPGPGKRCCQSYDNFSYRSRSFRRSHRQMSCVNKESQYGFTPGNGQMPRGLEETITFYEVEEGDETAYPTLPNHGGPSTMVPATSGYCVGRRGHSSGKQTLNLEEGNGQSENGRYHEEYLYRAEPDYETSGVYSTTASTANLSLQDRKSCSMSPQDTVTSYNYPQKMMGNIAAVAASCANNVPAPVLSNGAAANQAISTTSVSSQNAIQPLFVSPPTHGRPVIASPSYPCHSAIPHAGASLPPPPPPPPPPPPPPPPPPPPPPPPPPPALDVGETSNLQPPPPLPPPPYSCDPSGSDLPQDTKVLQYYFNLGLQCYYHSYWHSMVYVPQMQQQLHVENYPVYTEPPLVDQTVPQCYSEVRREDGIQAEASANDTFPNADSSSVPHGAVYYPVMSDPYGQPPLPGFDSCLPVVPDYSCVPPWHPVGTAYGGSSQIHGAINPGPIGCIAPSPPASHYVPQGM
Outline: (§1)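 HEK293T lysate (495 µg per sample, in Tris/CHAPS/IGEPAL buffer with protease inhibitors) was exposed in triplicate for 3 h to fragment at 200 µM or to vehicle, then to Biotin-Ahx-Ub-VS at 0.5 µM final for 1 h. Labelled DUBs were enriched on NeutrAvidin, digested with LysC and trypsin, and analysed by diaPASEF LC-MS/MS. Spectronaut label-free quantities were normalised to the global median, and values are average log2 ratios of fragment over vehicle from an unpaired t-test. Only proteins with ≥2 unique peptides were used.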

[2] = molecular target: ATXN3 (UniProt P54252)
Outline: as §1

[3] = molecular target: T2, BAP1 (UniProt Q92560)
T2 sequence (whole entry): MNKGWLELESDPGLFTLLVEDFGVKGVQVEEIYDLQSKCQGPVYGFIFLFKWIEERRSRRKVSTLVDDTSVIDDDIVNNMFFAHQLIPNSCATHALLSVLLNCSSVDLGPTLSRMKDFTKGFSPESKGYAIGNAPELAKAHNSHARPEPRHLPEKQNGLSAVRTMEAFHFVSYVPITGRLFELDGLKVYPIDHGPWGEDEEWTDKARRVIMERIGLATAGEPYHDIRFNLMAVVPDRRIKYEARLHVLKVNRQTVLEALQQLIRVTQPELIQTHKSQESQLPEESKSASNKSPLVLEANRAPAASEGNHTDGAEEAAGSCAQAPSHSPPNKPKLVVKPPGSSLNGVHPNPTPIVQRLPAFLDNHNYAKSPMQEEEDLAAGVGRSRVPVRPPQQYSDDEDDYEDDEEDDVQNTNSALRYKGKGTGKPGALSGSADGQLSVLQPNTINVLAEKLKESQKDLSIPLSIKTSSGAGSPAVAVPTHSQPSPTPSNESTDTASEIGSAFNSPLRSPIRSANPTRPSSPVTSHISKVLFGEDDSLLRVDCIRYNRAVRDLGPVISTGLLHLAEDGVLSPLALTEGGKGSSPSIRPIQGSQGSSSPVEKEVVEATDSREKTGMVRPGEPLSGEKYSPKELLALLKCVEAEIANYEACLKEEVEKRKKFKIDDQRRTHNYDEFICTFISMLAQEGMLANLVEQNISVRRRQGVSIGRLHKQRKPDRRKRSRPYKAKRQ
Outline: as §1

[4] = molecular target: EIF3F (UniProt O00303)
Outline: as §1

[5] = molecular target: EIF3H (UniProt O15372)
Outline: as §1

[6] = molecular target: T3, FAM105A (UniProt Q9NUU6)
T3 sequence (whole entry): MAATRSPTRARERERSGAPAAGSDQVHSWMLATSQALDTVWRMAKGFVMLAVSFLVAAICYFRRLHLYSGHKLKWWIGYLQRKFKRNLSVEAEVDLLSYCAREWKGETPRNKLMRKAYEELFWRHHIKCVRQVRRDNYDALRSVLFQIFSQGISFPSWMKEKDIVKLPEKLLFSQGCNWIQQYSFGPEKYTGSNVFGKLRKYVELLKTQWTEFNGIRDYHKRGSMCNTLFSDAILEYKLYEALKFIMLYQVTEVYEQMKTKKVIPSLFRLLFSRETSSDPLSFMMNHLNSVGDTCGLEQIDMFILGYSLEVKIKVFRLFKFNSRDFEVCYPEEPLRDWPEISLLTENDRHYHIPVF
Outline: as §1

[7] = molecular target: OTUB1 (UniProt Q96FW1)
Outline: as §1

[8] = molecular target: T4, OTUD4 (UniProt Q01804)
T4 sequence (whole entry): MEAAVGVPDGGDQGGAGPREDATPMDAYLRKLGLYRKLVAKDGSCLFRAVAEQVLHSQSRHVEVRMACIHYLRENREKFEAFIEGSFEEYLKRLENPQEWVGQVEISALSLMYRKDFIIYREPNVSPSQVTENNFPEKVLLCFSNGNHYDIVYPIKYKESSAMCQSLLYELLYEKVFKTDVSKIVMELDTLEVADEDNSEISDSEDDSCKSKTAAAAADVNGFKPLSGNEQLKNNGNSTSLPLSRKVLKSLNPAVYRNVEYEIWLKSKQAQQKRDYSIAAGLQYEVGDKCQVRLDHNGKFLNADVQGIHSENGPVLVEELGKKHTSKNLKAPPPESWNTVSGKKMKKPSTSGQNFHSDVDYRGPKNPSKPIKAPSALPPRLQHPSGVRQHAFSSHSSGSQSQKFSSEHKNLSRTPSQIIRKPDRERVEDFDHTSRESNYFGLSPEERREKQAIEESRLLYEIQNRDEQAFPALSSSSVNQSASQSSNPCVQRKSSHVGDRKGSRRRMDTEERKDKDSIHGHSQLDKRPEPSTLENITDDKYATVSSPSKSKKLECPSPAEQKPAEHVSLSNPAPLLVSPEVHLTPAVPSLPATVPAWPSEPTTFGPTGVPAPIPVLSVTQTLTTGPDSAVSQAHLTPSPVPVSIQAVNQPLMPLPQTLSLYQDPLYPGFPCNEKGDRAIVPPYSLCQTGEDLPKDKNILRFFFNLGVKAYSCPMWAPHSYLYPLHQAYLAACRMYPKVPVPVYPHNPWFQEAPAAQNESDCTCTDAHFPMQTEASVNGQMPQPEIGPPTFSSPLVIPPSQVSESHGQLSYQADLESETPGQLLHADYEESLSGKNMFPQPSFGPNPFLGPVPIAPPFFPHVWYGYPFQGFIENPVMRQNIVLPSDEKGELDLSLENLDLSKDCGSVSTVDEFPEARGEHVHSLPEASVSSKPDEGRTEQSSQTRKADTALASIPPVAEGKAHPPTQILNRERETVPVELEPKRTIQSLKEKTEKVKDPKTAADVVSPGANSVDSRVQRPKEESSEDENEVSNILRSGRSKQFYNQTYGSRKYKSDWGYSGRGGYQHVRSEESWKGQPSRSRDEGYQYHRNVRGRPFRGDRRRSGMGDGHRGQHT
Outline: as §1

[9] = molecular target: T5, OTUD5 (UniProt Q96G74)
T5 sequence (whole entry): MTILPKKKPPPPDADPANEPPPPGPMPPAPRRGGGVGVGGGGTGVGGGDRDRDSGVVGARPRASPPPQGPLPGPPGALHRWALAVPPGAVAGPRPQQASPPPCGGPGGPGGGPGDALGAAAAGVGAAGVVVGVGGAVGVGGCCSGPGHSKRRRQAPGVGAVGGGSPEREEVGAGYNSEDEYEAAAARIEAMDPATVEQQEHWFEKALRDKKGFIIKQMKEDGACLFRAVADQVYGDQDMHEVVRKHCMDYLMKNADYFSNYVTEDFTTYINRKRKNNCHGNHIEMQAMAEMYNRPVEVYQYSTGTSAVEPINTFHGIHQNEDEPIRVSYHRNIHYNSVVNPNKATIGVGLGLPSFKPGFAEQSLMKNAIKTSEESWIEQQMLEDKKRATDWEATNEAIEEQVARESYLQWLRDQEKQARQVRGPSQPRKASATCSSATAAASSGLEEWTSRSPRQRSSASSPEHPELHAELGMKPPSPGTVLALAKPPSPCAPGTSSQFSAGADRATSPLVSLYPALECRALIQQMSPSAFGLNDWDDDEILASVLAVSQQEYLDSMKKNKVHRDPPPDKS
Outline: as §1

Measured: log2 ratio of Biotin-Ahx-Ub-VS probe labelling

ATXN3, sequence (P54252 whole entry): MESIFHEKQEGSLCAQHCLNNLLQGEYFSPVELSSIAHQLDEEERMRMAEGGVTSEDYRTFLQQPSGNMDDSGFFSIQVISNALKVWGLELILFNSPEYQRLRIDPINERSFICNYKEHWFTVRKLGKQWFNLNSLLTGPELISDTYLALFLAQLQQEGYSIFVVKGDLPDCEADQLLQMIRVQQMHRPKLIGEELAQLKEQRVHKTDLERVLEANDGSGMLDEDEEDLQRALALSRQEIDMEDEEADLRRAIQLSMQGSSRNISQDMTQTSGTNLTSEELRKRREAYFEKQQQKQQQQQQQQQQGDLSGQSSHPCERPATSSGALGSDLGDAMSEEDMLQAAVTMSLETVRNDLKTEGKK
EIF3F, sequence (O00303 whole entry): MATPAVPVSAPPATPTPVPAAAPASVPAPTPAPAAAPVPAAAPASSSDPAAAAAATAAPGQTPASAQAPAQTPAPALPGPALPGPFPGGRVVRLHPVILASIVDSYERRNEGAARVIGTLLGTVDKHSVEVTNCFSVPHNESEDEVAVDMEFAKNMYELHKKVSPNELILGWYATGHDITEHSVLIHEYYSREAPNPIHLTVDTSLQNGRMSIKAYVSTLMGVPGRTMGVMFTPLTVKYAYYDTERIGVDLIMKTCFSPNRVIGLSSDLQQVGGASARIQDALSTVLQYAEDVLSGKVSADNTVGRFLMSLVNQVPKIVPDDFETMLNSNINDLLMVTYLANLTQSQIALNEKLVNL
OTUB1, sequence (Q96FW1 whole entry): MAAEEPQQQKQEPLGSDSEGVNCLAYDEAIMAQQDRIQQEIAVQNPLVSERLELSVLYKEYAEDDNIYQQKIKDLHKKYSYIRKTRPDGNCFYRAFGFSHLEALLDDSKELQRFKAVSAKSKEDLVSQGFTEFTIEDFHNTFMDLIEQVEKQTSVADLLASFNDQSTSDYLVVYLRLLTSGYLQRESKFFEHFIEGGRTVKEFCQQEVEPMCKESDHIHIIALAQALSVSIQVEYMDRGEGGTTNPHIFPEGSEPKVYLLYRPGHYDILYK
EIF3H, sequence (O15372 whole entry): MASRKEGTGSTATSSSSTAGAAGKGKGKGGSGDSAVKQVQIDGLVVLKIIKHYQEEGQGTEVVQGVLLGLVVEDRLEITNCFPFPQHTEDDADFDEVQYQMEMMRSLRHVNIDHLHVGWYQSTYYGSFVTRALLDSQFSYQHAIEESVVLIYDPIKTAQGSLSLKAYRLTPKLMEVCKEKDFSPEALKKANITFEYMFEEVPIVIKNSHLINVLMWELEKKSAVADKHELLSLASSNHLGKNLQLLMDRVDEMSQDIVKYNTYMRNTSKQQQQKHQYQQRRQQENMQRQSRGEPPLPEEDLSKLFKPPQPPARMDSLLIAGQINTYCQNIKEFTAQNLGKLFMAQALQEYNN

CC(C)n1nccc1NC(=O)CCl
inactive: [1] -0.568 | [2] -0.233 | [4] -0.0764 | [5] 0.237 | [6] 0.00922 | [7] -0.27 | [8] -0.438 | [9] -0.522
active: [3] -4.23
